We go through 8 molecules from PubChem BioAssay (Tox21).

Test [1] is described as follows: qHTS assay to identify small molecule agonists of the hypoxia (HIF-1) signaling pathway - cell viability counter screen (AID 1224844; calls by dose curve; also: nearly all actives have a fitted effect of over 50% in size; also: potency is read from the fitted curve at half-maximal effect). The essentials:
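Tox21 10K compounds were added to HRE-bla ME-180 cells (0.5% dialyzed FBS) and incubated 17 hrs at 37C; ATP-based CellTiter-Glo luminescence then reported cell viability in the same wells.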
For orientation: In qHTS, concentration-response curves come from the screen itself.

Test [2] can be described thus: qHTS assay to identify small molecule agonists of the hypoxia (HIF-1) signaling pathway (AID 1224846; active = well fitted activation curve with a large enough effect in the signal ratio in the repeat runs, not every such curve was filed as active; the % refers to the signal ratio). In short, it runs like this: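 Steps: seed ME-180 HRE-bla cells (2,000/well, 0.5% dialyzed FBS); incubate 5 hrs at 37C; pin-transfer compounds or DMSO; incubate 17 hrs; add LiveBLAzer B/G substrate CCF4-AM; measure reporter activation by FRET.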
A short description of test [3]: qHTS assay to identify small molecule agonists of H2AX - cell viability counter screen (AID 1224847; calls by dose curve; also: nearly all actives have a fitted effect of over 30% in size; also: potency is read from the fitted curve at half-maximal effect). The essentials:
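Cytotoxicity counter screen in wild-type CHO-K1 cells: a 3 hr compound treatment at 37C across 15 concentrations, followed by CellTiter-Glo luminescence to gauge viable cells.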

A short description of test [4]: qHTS RealTime-Glo MT Cell Viability Assay in HepG2 cells - 24 hour (AID 1224867). Also: nearly all actives have a fitted effect of over 50% in size. Also: potency is read from the fitted curve at half-maximal effect. In short, it runs like this:
(§1)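 Viability was tracked continuously by NanoLuc luminescence from prosubstrate reduced by living HepG2 cells, at successive time points over 40 h of compound exposure. Cells with reagent were preincubated 5 h at 37 °C before compound addition.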

Test [5] is described as follows: qHTS RealTime-Glo MT Cell Viability Assay in HEK293 cells - 32 hour (AID 1224868). Also: nearly all actives have a fitted effect of over 50% in size. Also: potency is read from the fitted curve at half-maximal effect. In short, it runs like this:
(§2)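 Viability tracked continuously by luminescence as live cells reduce a prosubstrate for NanoLuc; HEK293 cells preincubated 5 h, compound-treated at 37 C, and read at 0, 8, 16, 24, 32 and 40 h.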

Test [6] in a line: A CellTox Green Cytotoxicity Assay to monitor cytotoxicity in HEK293 cells - 0 hour (AID 1224869). Also: nearly all actives have a fitted effect of over 50% in size. The essentials: (§3)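 Cytotoxicity was tracked continuously in HEK293 cells by a DNA-binding dye excluded from viable cells. Compounds were transferred in DMSO 5 h after seeding; fluorescence was recorded at intervals up to 40 h.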
Test [7] is described as follows: qHTS RealTime-Glo MT Cell Viability Assay in HepG2 cells - 40 hour (AID 1224870). Also: nearly all actives have a fitted effect of over 50% in size. Also: potency is read from the fitted curve at half-maximal effect. The essentials:
(§4)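 HepG2 cells mixed with RealTime-Glo MT reagents (NanoLuc plus cell-permeant prosubstrate) were seeded at 600 cells/well, incubated 5 h at 37 C/5% CO2, then pinned with compounds in DMSO; nonlytic luminescence tracked viability during 40 h treatment.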

A short description of test [8]: A CellTox Green Cytotoxicity Assay to monitor cytotoxicity in HEK293 cells - 40 hour (AID 1224871). Also: nearly all actives have a fitted effect of over 45% in size. Also: potency is read from the fitted curve at half-maximal effect. In short, it runs like this: as §3
Test [9] can be described thus: qHTS RealTime-Glo MT Cell Viability Assay in HEK293 cells - 16 hour (AID 1224872). Also: nearly all actives have a fitted effect of over 50% in size. Also: potency is read from the fitted curve at half-maximal effect. The essentials:
as §2

Test [10] is described as follows: qHTS RealTime-Glo MT Cell Viability Assay in HepG2 cells - 8 hour (AID 1224873). Also: nearly all actives have a fitted effect of over 55% in size. Also: potency is read from the fitted curve at half-maximal effect. The essentials:
as §4

Test [11] is described as follows: qHTS RealTime-Glo MT Cell Viability Assay in HEK293 cells - 40 hour (AID 1224874). Also: nearly all actives have a fitted effect of over 50% in size. Also: potency is read from the fitted curve at half-maximal effect. The note with it: RealTime-Glo luminescence; max response: hits give low values. In short, it runs like this:
(§5)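 Nonlytic bioluminescent viability monitoring. HEK293 at 600 cells/well with reagent; 5 h settle; compound transfer by pintool; plates held at 37 C and read at set time points.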

Test [12] can be described thus: A CellTox Green Cytotoxicity Assay to monitor cytotoxicity in HEK293 cells - 24 hour (AID 1224875). Also: nearly all actives have a fitted effect of over 45% in size. Also: potency is read from the fitted curve at half-maximal effect. In short, it runs like this:
as §3

The nature of test [13]: A CellTox Green Cytotoxicity Assay to monitor cytotoxicity in HepG2 cells - 16 hour (AID 1224876). Also: nearly all actives have a fitted effect of over 45% in size. Also: potency is read from the fitted curve at half-maximal effect. In short, it runs like this:
(§6)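 Real-time, homogeneous cytotoxicity readout: dead-cell DNA staining by CellTox Green in HepG2 monolayers, fluorescence measured at timed intervals up to 40 h of continuous compound exposure.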

Test [14] can be described thus: A CellTox Green Cytotoxicity Assay to monitor cytotoxicity in HepG2 cells - 24 hour (AID 1224878). Also: nearly all actives have a fitted effect of over 45% in size. Also: potency is read from the fitted curve at half-maximal effect. In short, it runs like this:
as §6

Test [15] in a line: A CellTox Green Cytotoxicity Assay to monitor cytotoxicity in HepG2 cells - 40 hour (AID 1224879). Also: nearly all actives have a fitted effect of over 40% in size. Also: potency is read from the fitted curve at half-maximal effect. In short, it runs like this:
as §6

Test [16] is described as follows: qHTS RealTime-Glo MT Cell Viability Assay in HEK293 cells - 0 hour (AID 1224880). In short, it runs like this:
as §5

Test [17] can be described thus: qHTS RealTime-Glo MT Cell Viability Assay in HepG2 cells - 32 hour (AID 1224877). Also: nearly all actives have a fitted effect of over 55% in size. Also: potency is read from the fitted curve at half-maximal effect. In short, it runs like this:
as §1

A short description of test [18]: qHTS assay to identify small molecule agonists of H2AX (AID 1224845; active = well fitted activation curve with a large enough effect in the signal ratio in the repeat runs, not every such curve was filed as active; the % refers to the signal ratio). The essentials: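 Wild-type CHO-K1 cells plated overnight, then exposed 3 hr at 37C to compounds at 15 concentrations (0.76% DMSO). Lysed, then HTRF anti-pH2AX(S139)-cryptate/anti-H2AX-d2 detection after 24 hr at room temperature; emissions 665 and 620 nm.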
Test [19] in a line: qHTS assay to identify small molecule antagonists of the estrogen related receptor (ERR) signaling pathway from Tox21 library (AID 1224848). Also: nearly all actives have a fitted effect of over 50% in size. In short, it runs like this: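 Cells: ERR line, 2,000/well; 6 h preincubation 37 C/5% CO2. Cpd in DMSO via pin tool; 18 h, 37 C. ONE-Glo, 30 min RT, luminescence.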
Test [20] is described as follows: qHTS assay to identify small molecule agonists of the estrogen related receptor (ERR) signaling pathway from Tox21 library (AID 1224849; calls by dose curve; also: nearly all actives have a fitted effect of over 15% in size). The note with it: ERR reporter cell line, ONE-Glo luciferase, 18 h; at 92.4 µM (top of the series) unless noted. In short, it runs like this:
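Agonist signal is luciferase luminescence from an ERR reporter cell line treated 18 h at 37 C with DMSO-dissolved compounds, read 30 min after ONE-Glo addition at room temperature.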

Where “and” joins values, the source holds several entries; their conditions need not be identical. Equal values may be shown once. A number with no mark means an inactive call. Inconclusive results are not listed. Calls of active or inactive are those of the source. Unless noted, calls follow the shape of the dose curve; as a rule, active = well fitted curve in the direction sought with a large enough effect in the repeat runs; inconclusive = weak or mixed curves; inactive = no such curve, though single readings can be large; an effect the other way counts as inactive or inconclusive.
% is scaled to controls: 0 for no effect and ±100 for the full control effect.

`CCCCn1cc[n+](C)c1.[Cl][Fe-]([Cl])([Cl])[Cl]`: the Potency entry in test [1], in [2], in test [3], in test [4], in [5] and in test [6] was “inactive” each time. Moreover, the Potency result in test [7], in test [8], in test [9], in test [10], in [12] and in test [13] was “inactive” in each case. For the same molecule, the Potency result in [14], in test [15] and in test [16] was “inactive” throughout. The max response in test [11] was 2.18%.
Regarding `CC(Cc1ccccc1)N(C)Cc1ccco1` (stereo not given), the Potency entry in test [1], in test [2], in test [3], in test [5], in [6] and in [7] was “inactive” in each case. The Potency entry in test [8], in test [9], in test [10], in [12], in test [13] and in test [14] was “inactive” throughout. Further, in test [15], the Potency result was “inactive”. Also, the max response in [11] was 0.354%.
Take `[Cl][Hg][c]1ccccc1`: the Potency was 1.38 µM (active) in test [1]; 7.13 µM (active) in test [3]; 1.1 µM (active) in [5]; 3.09 µM (active) in test [7]; 1.23 µM (active) in test [8]; 1.38 µM (active) in [9]. In addition, the Potency in [10] is 2.75 µM (active); in test [11], 1.1 µM (active); in [12], 2.19 µM (active); in test [13] it was 2.75 µM (active); in test [17] it was 2.75 µM (active); in test [14], 3.47 µM (active). Also, in test [15], the Potency was 2.19 µM (active). Besides, the Potency result in test [6] and in test [16] was “inactive” in each case.
For `CC(C)[C@@H](Nc1ccc(C(F)(F)F)cc1Cl)C(=O)OC(C#N)c1cccc(Oc2ccccc2)c1` (stereo not given in full), the Potency entry in test [1], in test [5], in test [7], in test [8], in [12] and in test [13] was “inactive” each time. Also, the Potency entry in test [17], in [14], in test [15] and in test [16] was “inactive” each time. The max response in test [11] was -6.7%.
`CN(C)C(=S)SSC(=S)N(C)C`: the Potency in test [1] is 171 nM (active) and 347 nM (active); in test [3] it was 49.8 µM (active) and 89.8 µM (active) and 49.2 µM (active); in [4], 54.2 µM (active) and 436 nM (active) and 379 nM (active); in [5], 242 nM (active) and 245 nM (active); in test [7], 54.2 µM (active) and 219 nM (active) and 169 nM (active); in [8], 216 nM (active) and 195 nM (active) and 239 nM (active). In addition, the Potency in test [9] is 384 nM (active) and 692 nM (active); in test [10] it was 48.3 µM (active) and 24.5 µM (active) and 3.01 µM (active); in [11], 216 nM (active) and 219 nM (active) and 9.52 µM (active); in [12], 27.2 µM (active) and 27.5 µM (active); in test [13], 21.9 µM (active); in test [17], 54.2 µM (active) and 245 nM (active) and 169 nM (active). Moreover, in test [15], the Potency is 216 nM (active) and 275 nM (active) and 134 nM (active). Also, the Potency result in [6] is “inactive”.
`S=C=NCCc1ccccc1`: the Potency entry in test [1], in test [3], in test [6], in test [10] and in [16] was “inactive” each time. The Potency was 49.1 µM (active) in test [5], 43.7 µM (active) in test [8], 43.7 µM (active) in test [9] and 49.1 µM (active) in [11].
Turning to `COC(=O)C(C)N(C(=O)c1ccco1)c1c(C)cccc1C` (stereo not given), the Potency entry in test [18], in test [2], in [3], in test [19], in test [4] and in [5] was “inactive” each time. The Potency entry in [7], in test [8], in [9], in [10], in [12] and in test [13] was “inactive” in each case. Moreover, the Potency entry in test [17] and in test [16] was “inactive” each time. In test [20], the activity change, positive = activation was -15.8%. For the same molecule, the max response in [11] is -12.7%.
With `O=[N+]([O-])c1ccc(CCl)cc1`, the Potency result in [18], in test [2], in test [3], in test [19], in [4] and in [6] was “inactive” throughout. In addition, the Potency entry in [7], in test [8], in test [9], in test [10], in test [12] and in test [13] was “inactive” throughout. The Potency entry in test [17], in [15] and in test [16] was “inactive” throughout.
